Test results from PubChem BioAssay (NCATS).
Records with an inconclusive call do not appear. Values without a mark were called inactive. The call rests on the fitted dose curve.

Test: Cell Viability - HepG2 (AID 433);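 further: potency for ATP loss meaning cytotoxicity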
Conditions: qHTS
In short: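 Cytotoxicity is scored as loss of intracellular ATP in HepG2 cells exposed to compounds for 40 h. Concentration-response curves, normalized to DMSO and 100 uM tamoxifen, give AC50 values.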
Potency means the concentration at half of the fitted maximal effect.

**Q.** With `NC(=S)Nc1ccccc1` as the molecule, how does the Potency read?
**A.** > 92 µM

**Q.** Which Potency does the source give for `O=C(Cl)/C=C/C(=O)Cl` here?
**A.** > 92 µM

**Q.** For `C=C(Cl)Cl`, which Potency is on record?
**A.** > 92 µM

**Q.** Which Potency does the source give for `ClCBr` here?
**A.** > 92 µM

**Q.** With `COc1ccc(C=O)cc1OC` as the molecule, how does the Potency read?
**A.** > 92 µM

**Q.** For `C=CC(=O)OCC`, which Potency is on record?
**A.** > 92 µM

**Q.** For `c1nc[nH]n1`, which Potency is on record?
**A.** > 92 µM

**Q.** Which Potency does the source give for `c1ccc2c(c1)CCCC2` here?
**A.** > 92 µM

**Q.** For `CCCSC(=O)Cl`, which Potency is on record?
**A.** > 92 µM

**Q.** Which Potency does the source give for `Clc1cccc(C(Cl)(Cl)Cl)n1` here?
**A.** > 92 µM

**Q.** For `O=NN(c1ccccc1)c1ccccc1`, which Potency is on record?
**A.** > 92 µM

**Q.** For `C1CCC2CCCCC2C1` (stereo not drawn), which Potency is on record?
**A.** > 92 µM

**Q.** For `CC(O)CCl` (stereo not drawn), which Potency is on record?
**A.** > 92 µM

Test: Cell Viability - MRC5 (AID 434);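 further: cells exposed to compound for 40 hours at 37 °C; potency reflects cytotoxicity seen as loss of intracellular ATP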
Conditions: MRC5 lung fibroblast viability, qHTS
In short: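 qHTS cytotoxicity in human lung fibroblast MRC5 cells; 40 hr treatment, 37 °C; cellular ATP by luciferase luminescence; DMSO = 0%, 100 uM tamoxifen = 100% inhibition; Hill-fit AC50.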

**Q.** For `Brc1ccccc1`, which Potency is on record?
**A.** > 92 µM

**Q.** Which Potency does the source give for `CCOP(=S)(OCC)SCSC(C)(C)C` here?
**A.** > 92 µM

**Q.** With `C=C(C)C#N` as the molecule, how does the Potency read?
**A.** > 92 µM

**Q.** With `CCSC(=O)Cl` as the molecule, how does the Potency read?
**A.** > 92 µM

**Q.** With `Cc1cccc([N+](=O)[O-])c1` as the molecule, how does the Potency read?
**A.** > 92 µM

**Q.** With `Nc1c(Cl)c(Cl)nc(C(=O)O)c1Cl` as the molecule, how does the Potency read?
**A.** > 92 µM

**Q.** Which Potency does the source give for `CC(C)(C)OOC(C)(C)C` here?
**A.** > 92 µM

**Q.** Which Potency does the source give for `C=C(C)C(=O)OCC1CO1` (stereo not drawn) here?
**A.** > 92 µM

**Q.** With `Cc1ccc([N+](=O)[O-])cc1C` as the molecule, how does the Potency read?
**A.** > 92 µM

**Q.** With `O=[N+]([O-])c1ccc(Cl)c(Cl)c1` as the molecule, how does the Potency read?
**A.** > 92 µM

**Q.** For `C=CC(=C)C`, which Potency is on record?
**A.** > 92 µM

**Q.** With `Cc1ccc2ccccc2c1` as the molecule, how does the Potency read?
**A.** > 92 µM

**Q.** Which Potency does the source give for `Nc1ccccc1Cl` here?
**A.** > 92 µM

**Q.** For `Clc1ccc2ccccc2c1`, which Potency is on record?
**A.** > 92 µM

**Q.** For `[O-][Br+2]([O-])O`, which Potency is on record?
**A.** > 92 µM

**Q.** Which Potency does the source give for `Clc1nc(Cl)nc(Nc2ccccc2Cl)n1` here?
**A.** > 92 µM

**Q.** Which Potency does the source give for `OCC1CO1` (stereo not drawn) here?
**A.** > 92 µM

**Q.** For `C=CCOC(=O)c1ccccc1N`, which Potency is on record?
**A.** > 92 µM

**Q.** Which Potency does the source give for `C=CC(N)=O` here?
**A.** > 92 µM

**Q.** With `CC(C)(c1ccccc1)c1ccc(O)cc1` as the molecule, how does the Potency read?
**A.** > 92 µM

**Q.** For `CCN(CC)c1ccccc1`, which Potency is on record?
**A.** > 92 µM

**Q.** For `S=C=Nc1cccc2ccccc12`, which Potency is on record?
**A.** > 92 µM

**Q.** Which Potency does the source give for `N#CCCCl` here?
**A.** > 92 µM

**Q.** With `O=NN(CCO)CCO` as the molecule, how does the Potency read?
**A.** > 92 µM

**Q.** With `Cc1ccccc1N` as the molecule, how does the Potency read?
**A.** > 92 µM

**Q.** For `C=CCOC(C)=O`, which Potency is on record?
**A.** > 92 µM

**Q.** Which Potency does the source give for `CCCC(=O)Cl` here?
**A.** > 92 µM

**Q.** With `NC(=S)Nc1ccccc1` as the molecule, how does the Potency read?
**A.** > 92 µM

**Q.** With `O=C(Cl)/C=C/C(=O)Cl` as the molecule, how does the Potency read?
**A.** > 92 µM

**Q.** Which Potency does the source give for `C=C(Cl)Cl` here?
**A.** > 92 µM

**Q.** With `ClCBr` as the molecule, how does the Potency read?
**A.** > 92 µM

**Q.** With `COc1ccc(C=O)cc1OC` as the molecule, how does the Potency read?
**A.** > 92 µM

**Q.** With `C=CC(=O)OCC` as the molecule, how does the Potency read?
**A.** > 92 µM

**Q.** For `c1nc[nH]n1`, which Potency is on record?
**A.** > 92 µM

**Q.** Which Potency does the source give for `c1ccc2c(c1)CCCC2` here?
**A.** > 92 µM

**Q.** With `CCCSC(=O)Cl` as the molecule, how does the Potency read?
**A.** > 92 µM

**Q.** For `Clc1cccc(C(Cl)(Cl)Cl)n1`, which Potency is on record?
**A.** > 92 µM

**Q.** For `O=NN(c1ccccc1)c1ccccc1`, which Potency is on record?
**A.** > 92 µM

**Q.** With `C1CCC2CCCCC2C1` (stereo not drawn) as the molecule, how does the Potency read?
**A.** > 92 µM

**Q.** With `CC(O)CCl` (stereo not drawn) as the molecule, how does the Potency read?
**A.** > 92 µM

Test: Cell Viability - SK-N-SH (AID 435);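 further: compound exposure lasted 40 h at 37 °C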
Conditions: SK-N-SH neuroblastoma cell viability qHTS
In short: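 Cells seeded at 1500 per well and incubated 5 hr at 37 °C. Compound added, then 40 hr at 37 °C. CellTiter-Glo added, 20 min at room temperature, luminescence read.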

**Q.** With `Brc1ccccc1` as the molecule, how does the Potency read?
**A.** > 92 µM

**Q.** Which Potency does the source give for `CCOP(=S)(OCC)SCSC(C)(C)C` here?
**A.** > 92 µM

**Q.** With `C=C(C)C#N` as the molecule, how does the Potency read?
**A.** > 92 µM

**Q.** For `CCSC(=O)Cl`, which Potency is on record?
**A.** > 92 µM

**Q.** Which Potency does the source give for `Cc1cccc([N+](=O)[O-])c1` here?
**A.** > 92 µM

**Q.** With `Nc1c(Cl)c(Cl)nc(C(=O)O)c1Cl` as the molecule, how does the Potency read?
**A.** > 92 µM

**Q.** For `CC(C)(C)OOC(C)(C)C`, which Potency is on record?
**A.** > 92 µM

**Q.** With `C=C(C)C(=O)OCC1CO1` (stereo not drawn) as the molecule, how does the Potency read?
**A.** > 92 µM

**Q.** Which Potency does the source give for `Cc1ccc([N+](=O)[O-])cc1C` here?
**A.** > 92 µM

**Q.** With `O=[N+]([O-])c1ccc(Cl)c(Cl)c1` as the molecule, how does the Potency read?
**A.** > 92 µM

**Q.** Which Potency does the source give for `C=CC(=C)C` here?
**A.** > 92 µM

**Q.** Which Potency does the source give for `Cc1ccc2ccccc2c1` here?
**A.** > 92 µM

**Q.** For `Nc1ccccc1Cl`, which Potency is on record?
**A.** > 92 µM

**Q.** For `Clc1ccc2ccccc2c1`, which Potency is on record?
**A.** > 92 µM

**Q.** With `[O-][Br+2]([O-])O` as the molecule, how does the Potency read?
**A.** > 92 µM

**Q.** With `Clc1nc(Cl)nc(Nc2ccccc2Cl)n1` as the molecule, how does the Potency read?
**A.** > 92 µM

**Q.** Which Potency does the source give for `OCC1CO1` (stereo not drawn) here?
**A.** > 92 µM

**Q.** Which Potency does the source give for `C=CCOC(=O)c1ccccc1N` here?
**A.** > 92 µM

**Q.** With `C=CC(N)=O` as the molecule, how does the Potency read?
**A.** > 92 µM

**Q.** For `CC(C)(c1ccccc1)c1ccc(O)cc1`, which Potency is on record?
**A.** > 92 µM

**Q.** For `CCN(CC)c1ccccc1`, which Potency is on record?
**A.** > 92 µM

**Q.** With `S=C=Nc1cccc2ccccc12` as the molecule, how does the Potency read?
**A.** > 92 µM

**Q.** With `N#CCCCl` as the molecule, how does the Potency read?
**A.** > 92 µM

**Q.** With `O=NN(CCO)CCO` as the molecule, how does the Potency read?
**A.** > 92 µM

**Q.** For `Cc1ccccc1N`, which Potency is on record?
**A.** > 92 µM

**Q.** With `C=CCOC(C)=O` as the molecule, how does the Potency read?
**A.** > 92 µM

**Q.** Which Potency does the source give for `CCCC(=O)Cl` here?
**A.** > 92 µM

**Q.** With `NC(=S)Nc1ccccc1` as the molecule, how does the Potency read?
**A.** > 92 µM

**Q.** For `O=C(Cl)/C=C/C(=O)Cl`, which Potency is on record?
**A.** > 92 µM

**Q.** For `C=C(Cl)Cl`, which Potency is on record?
**A.** > 92 µM

**Q.** For `ClCBr`, which Potency is on record?
**A.** > 92 µM

**Q.** For `COc1ccc(C=O)cc1OC`, which Potency is on record?
**A.** > 92 µM

**Q.** For `C=CC(=O)OCC`, which Potency is on record?
**A.** > 92 µM

**Q.** For `c1nc[nH]n1`, which Potency is on record?
**A.** > 92 µM

**Q.** Which Potency does the source give for `c1ccc2c(c1)CCCC2` here?
**A.** > 92 µM

**Q.** Which Potency does the source give for `CCCSC(=O)Cl` here?
**A.** > 92 µM

**Q.** With `Clc1cccc(C(Cl)(Cl)Cl)n1` as the molecule, how does the Potency read?
**A.** > 92 µM

**Q.** With `O=NN(c1ccccc1)c1ccccc1` as the molecule, how does the Potency read?
**A.** > 92 µM

**Q.** For `C1CCC2CCCCC2C1` (stereo not drawn), which Potency is on record?
**A.** > 92 µM

**Q.** For `CC(O)CCl` (stereo not drawn), which Potency is on record?
**A.** > 92 µM
